Peg3 promoter: Peg3 promoter-driven luciferase inhibitors, primary screen, cell-based, HeLa, luciferase luminescence; actives 1.7% (n = 360,000); HeLa PEG-Prom luciferase reporter, overnight; inhibition, % at 20 µM;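 active = inhibition of at least 50% at 20 µM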
TWEAK-Fn14 inh: inhibitors of TWEAK-Fn14 signaling, primary screen, luciferase reporter cells, uHTS; inhibition, % at 10 µM; actives 2% (n = 360,000); TWEAK-stimulated Fn14 reporter cells, luciferase luminescence, 8 h; AID 1159606, 2016; in the data active = inhibition above about 50%
TROY NFkB inh: inhibitors of TROY-driven NF-kB signaling, primary screen, Q293 LMP1-TROYcd cells, NF-kB luciferase, uHTS; inhibition, % at 10 µM; AID 1347056, 2019; actives 0.98% (n = 360,000); Q293 LMP1-TROYcd NF-kB luciferase reporter, 4 h;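 active = compounds whose plate-normalised and pattern-corrected inhibition of the luciferase reporter signal at the single screening dose is 50% or more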
KKLEB tox: cytotoxicity in KKLEB CF airway cells, primary screen, cytotoxicity control for CF NF-kB inhibitor project, cell-based, uHTS, fluorescence assay plates; KKLEB CF airway cells viability, ATPlite luminescence, overnight; hits give low values; cells stimulated with P. aeruginosa culture filtrate; activity change (cytotoxicity), % at 5 µM; actives 0.36% (n = 360,000);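 active = corrected activity change at or below -50% at 5 µM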
HIF-2a inh: HIF-2a reporter inhibitors, primary screen, luminescence, 786-0 RCC cells; actives 0.72% (n = 360,000); inhibition, % at 18.8 µM; 786-0 RCC cells HIF-2a reporter, luciferase luminescence, overnight;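 active = inhibition of the luminescence signal of 40% or more relative to plate controls, in a single-dose primary screen at 18.75 µM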
CF NFkB block: inhibitors of PAF-induced NF-kB signaling, primary screen, cell-based, GFP fluorescence, uHTS. inhibition, % at 5 µM. KKLEB NF-kB-GFP reporter, GFP fluorescence overnight. AID 588850, 2011. actives 0.86% (n = 360,000);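 active = at least 50% inhibition at 5 µM, scaled per plate between neutral and stimulator controls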;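 also: PAF is a Pseudomonas aeruginosa culture filtrate used as stimulus; plate controls were PAF-stimulated DMSO wells for no effect and unstimulated DMSO wells for full effect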
Mdm2 MdmX conf: retested Mdm2-MdmX interaction blockers, confirmation, cell-based, luminescence, single concentration, set 2; actives 99% (n = 740); SaOS-2 split-luciferase Mdm2/MdmX complementation; shares compounds with HIF-2a inh; AID 504601, 2011; inhibition, % at 8 µM;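 active = mean inhibition of the luminescence signal across two replicates at or above 26 percent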
Target sequence (O15151 whole entry, looked up): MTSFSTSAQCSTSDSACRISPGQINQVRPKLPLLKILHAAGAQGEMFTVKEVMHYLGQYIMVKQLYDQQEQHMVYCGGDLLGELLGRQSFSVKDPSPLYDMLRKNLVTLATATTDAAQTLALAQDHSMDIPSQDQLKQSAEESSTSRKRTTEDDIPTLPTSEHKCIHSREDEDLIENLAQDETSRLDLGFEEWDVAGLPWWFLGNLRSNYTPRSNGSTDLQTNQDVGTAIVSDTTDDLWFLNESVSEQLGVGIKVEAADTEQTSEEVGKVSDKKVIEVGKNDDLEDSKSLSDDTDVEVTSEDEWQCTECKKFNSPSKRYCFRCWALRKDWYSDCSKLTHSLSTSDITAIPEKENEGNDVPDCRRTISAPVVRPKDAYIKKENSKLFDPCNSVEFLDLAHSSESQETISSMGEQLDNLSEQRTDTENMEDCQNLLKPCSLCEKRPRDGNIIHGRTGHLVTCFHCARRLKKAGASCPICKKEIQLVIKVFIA
Target sequence (Q00987 whole entry, looked up): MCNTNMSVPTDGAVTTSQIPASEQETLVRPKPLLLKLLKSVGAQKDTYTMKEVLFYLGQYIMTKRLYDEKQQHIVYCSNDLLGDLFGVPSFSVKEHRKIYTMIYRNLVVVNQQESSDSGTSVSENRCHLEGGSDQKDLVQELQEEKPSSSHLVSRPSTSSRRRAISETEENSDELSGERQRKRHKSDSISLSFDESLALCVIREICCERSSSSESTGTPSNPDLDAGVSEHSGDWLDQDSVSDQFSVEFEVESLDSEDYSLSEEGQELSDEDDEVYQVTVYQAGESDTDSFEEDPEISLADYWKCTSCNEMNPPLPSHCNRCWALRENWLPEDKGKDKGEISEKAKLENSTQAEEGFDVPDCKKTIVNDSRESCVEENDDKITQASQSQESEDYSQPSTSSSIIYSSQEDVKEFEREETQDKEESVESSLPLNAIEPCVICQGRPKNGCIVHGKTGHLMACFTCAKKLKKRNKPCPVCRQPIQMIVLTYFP
HIF-2a conf: HIF-2a reporter inhibitor retest, confirmation, luminescence, 786-0 RCC cells. shares compounds with HIF-2a inh. HIF-2a luciferase reporter luminescence, overnight. actives 56% (n = 1,800). inhibition, % at 18.8 µM;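 active = mean inhibition across four replicates of at least 40 percent at the single tested concentration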
HIF-1a cs: HIF-1a luciferase reporter signal reduction – MiaPaCa-2 cells, single concentration, counter-screen for HIF-2a inhibitor project, confirmation. shares compounds with HIF-2a inh. MiaPaCa-2 HIF-1a luciferase reporter, desferoxamine, overnight. inhibition, % at 18.8 µM. actives 72% (n = 1,800). AID 651589, 2012;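 active = mean inhibition of the reporter signal across four replicates at the single tested dose of 50% or more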
An asterisk follows results filed as active; . = not tested or not shown; ! = repeats disagree. Sampled rows, rich in hits. Any-hit rate of the full collection: about 4%.

SMILES	Peg3 promoter	TWEAK-Fn14 inh	TROY NFkB inh	KKLEB tox	HIF-2a inh	CF NFkB block	HIF-2a conf	HIF-1a cs	others
COc1ccc(OC)c(/C=N/NC(=O)c2[nH]ncc2Br)c1	17	2	-15	-10	22	26	.	.
CCCCOC(=O)c1ccc(NC(=S)NC(=O)c2c(Br)c(C)nn2C)cc1	39	42	26	-3	46*	7	56*	19
CC(C)(C)c1nc(SCC(=O)Nc2nc3c(s2)CCCC3)c2ccccc2n1	29	-46	19	-42	-5	26	.	.	Mdm2 MdmX conf=101*
O=C(CSc1cn[nH]n1)Nc1ccccc1C(F)(F)F	1	2	-23	6	1	-13	.	.
CCn1cc(CNC(=O)CCc2nnc(CCC3CCCCC3)o2)cn1	21	0	-29	8	9	-4	.	.
Cc1onc(-c2ccccc2)c1-c1csc(N/N=C/c2ccccc2Cl)n1	16	-24	-17	-8	8	-1	.	.
O=C(CSc1nnc(SCc2ccc(Cl)cc2)s1)N/N=C/c1c[nH]c2ccccc12	16	13	-12	-10	4	0	.	.
CC(C)n1cnc2c(NCc3ccccc3)cc(N[C@H](C)CO)cc21	67*	2	7	-18	-29	15	.	.	Mdm2 MdmX conf=89*
COCCCN=C1NN=C(c2cc(C)n(-c3ccccc3)c2C)CS1	-142	28	12	-11	-17	16	.	.
O=C(Nc1ccc(S(=O)(=O)N2CCCC2)cc1)c1ccc([N+](=O)[O-])o1	97*	18	7	-15	77*	83*	50*	94*
COc1ccc(Cn2c(SCc3cc(C)ccc3C)nc3cc(OC)c(OC)cc3c2=N)cc1	104*	-3	21	-44	95*	25	2	107*	Mdm2 MdmX conf=103*
O=C(NCC1CCCO1)C1CC(=O)N(c2cccc(Cl)c2)C1 (configuration not stated)	3	1	-3	1	8	-1	.	.
CCOC(=O)c1c(C2CC2)csc1NC(=O)COC(=O)c1ccc[n+]([O-])c1	-7	-9	-1	6	11	-15	.	.
O=c1c(Cl)c(Cl)cnn1Cc1nnc(-c2ccc(Cl)cc2)o1	107*	86*	52*	-82*	94*	80*	-74	105*
CC#CC[N+](C)(C)CCCCCCCCCCCC	59*	20	45	-45	52*	33	39	72*
O=C(NCc1ccccc1)c1c(Cl)nc(Cl)c(Cl)c1Cl	102*	93*	66*	-33	37	27	.	.	Mdm2 MdmX conf=103*
Fc1ccc(Sc2nc(-c3ccccc3)nnc2C(F)(F)F)cc1	84*	38	30	-6	85*	9	26	89*
COc1ccc(CNC(=O)CCc2c(C)nc3cc(-c4ccccc4OC)nn3c2C)cc1	-1	-1	3	0	49*	17	58*	31
O=C(NC(=S)Nc1ccc(F)cc1)c1ccc2c(c1)OCCO2	-97	42	45	-18	-178	-2	.	.
COc1ccc(-c2nc(SC(C)C(=O)NCC3CCCO3)n[nH]2)cc1 (configuration not stated)	22	17	25	-12	4	26	.	.
CCCCCOc1ccc(/C=C/c2c([N+](=O)[O-])c(=O)n(C)c(=O)n2C)cc1	31	40	14	10	42*	0	12	1
CCOC(=O)C1=C[C@@H](CC)N(S(=O)(=O)c2ccc(C)cc2)[C@H]1c1cccc(Cl)c1	14	19	-1	-23	0	7	.	.
CCC1CCC2(CC1)NNC(=S)NN2	18	19	29	11	55*	22	69*	87*
COc1cc(C#N)ccc1OC(=O)C1CCN(C(=O)c2ccc(F)cc2)CC1	12	10	20	18	4	-29	.	.
CC(=O)Nc1ccc(OCC(=O)c2ccc(C)cc2C)cc1	-21	-15	-3	7	64*	-3	85*	36
SMILES	Peg3 promoter	TWEAK-Fn14 inh	TROY NFkB inh	KKLEB tox	HIF-2a inh	CF NFkB block	HIF-2a conf	HIF-1a cs	others
Nc1ccc(-c2cc3ccccc3oc2=O)cc1	38	82*	60*	-5	88*	13	98*	84*
C=C1[C@@H](O)[C@H](Cc2ccccc2)N(Cc2ccccc2Br)S1(=O)=O	97*	67*	24	-93*	71*	85*	55*	106*
O=C(Nc1ccc2c(c1)[C@H]1C[C@@H](CC(=O)N3CCOCC3)O[C@@H](CO)[C@H]1O2)C1CCOCC1	10	-19	4	-11	9	-13	.	.
O=C(/C=C/c1cccnc1)/C=C/c1cccnc1	109*	101*	72*	3	95*	75*	66*	107*
CC1CCc2c(sc3nc(C(C)(C)C)nc(N4CCN(C(=O)CCl)CC4)c23)C1 (configuration not stated)	56*	2	1	-92*	43*	97*	33	106*
CCC1CCCCN1S(=O)(=O)c1ccc(NC(=O)c2nc(S(C)(=O)=O)ncc2Cl)cc1 (configuration not stated)	107*	77*	83*	-74*	75*	87*	100*	101*
COC(=O)c1sc2nc(C)cc(C)c2c1N	-57	-1	-26	16	-73	-24	.	.
Cc1cc2nc(-c3ccc(Cl)cc3)c(CC(C)(C)C)n2c(C)c1Br	-4	-58	6	-3	-16	5	.	.
